# Experimental data as given in PubChem BioAssay (NCATS).
# Records with an inconclusive call do not appear. A call without a number means that no potency is given here. The source made the active and inactive calls. Calls follow the shape of the dose curve; as a rule, active = well fitted curve in the direction sought with a large enough effect; inconclusive = small, poorly fitted or top-dose-only effect, or another doubt; inactive = no such curve, though single readings can be large; an effect the other way counts as inactive or inconclusive.
# Tests used:
# [1] = target: Aldehyde dehydrogenase, mitochondrial (Homo sapiens) (UniProt P05091); test: qHTS for Inhibitors of the Aldehyde Dehydrogenase Family (ALDH2) Primary screen (AID 2061308); also: nearly all actives have a fitted effect of over 55% in size
# [2] = target: Retinaldehyde dehydrogenase 3 (Homo sapiens) (UniProt P47895); test: qHTS for Inhibitors of the Aldehyde Dehydrogenase Family (ALDH1A3) Primary screen (AID 2061315)
Compound,Potency [1],Potency [2]
COc1ccc(C2c3c(ncn(CCCc4ccccc4)c3=N)Oc3ccc4ccccc4c32)cc1OC (stereo not given),inactive,inactive
FC(F)(F)c1cccc(-c2nc(NCc3ccc(-c4ccnc(C(F)(F)F)c4)cc3)c3ccccc3n2)c1,inactive,inactive
Fc1cccc(CNc2ncnc3ccc(-c4cccnc4)cc23)c1,inactive,inactive
CCOC(=O)c1ccc(-n2c(C)cc(-c3nnc4n3CCCCC4)c2C)cc1,inactive,inactive
COc1ccc(NS(=O)(=O)c2ccccc2)cc1NS(=O)(=O)c1ccccc1,inactive,inactive
Cc1cccc(CNc2ccnc(-c3ccccc3C)n2)c1,inactive,inactive
NCCCCNc1ncnc2ccc(-c3ccc4c(c3)OCO4)cc12,inactive,inactive
CNC(=O)C1=C(C)NC(Nc2nc3ccccc3o2)=NC1c1nn(C)cc1Cl (stereo not given),inactive,inactive
c1nc(N2CCOCC2)c2cc(-c3ccc4c(c3)OCO4)ccc2n1,inactive,inactive
O=S(=O)(Nc1nccs1)c1ccc(NCc2cccc(Cl)c2Cl)cc1,inactive,inactive
Cc1ccc(S(=O)(=O)Nc2cccc(C(=O)Nc3nc(-c4ccccc4)cs3)c2Cl)cc1,inactive,inactive
CC(=O)Nc1sc2c(c1-c1nc3ccccc3s1)CC(C)NC2 (stereo not given),inactive,inactive
O=[N+]([O-])c1ccc(-c2nc(Nc3ccc(F)c(F)c3)c3ccccc3n2)cc1,inactive,inactive
O=C(Cc1ccc(Cl)c(Cl)c1)Nc1ccc([S+](=O)([O-])Nc2nnc(-c3ccccn3)s2)cc1,inactive,inactive
Cc1ccccc1NC(=O)CN1C(=O)N/C(=C\c2cccn2-c2cccc(C(=O)O)c2)C1=O,inactive,inactive
Cc1cc(C)nc(NC(=S)N2CCN(c3cccc([N+](=O)[O-])c3)CC2)c1,inactive,inactive
OC(c1ccccc1)(c1ccccc1)c1cnc2ccccn12,inactive,inactive
Cc1ccc(-c2nccc(=O)n2C(C)C(=O)NCCc2ccccc2)cc1 (stereo not given),inactive,inactive
CC(Nc1nc(-c2ccccc2C(F)(F)F)nc2ccccc12)c1ccc(-c2ccncc2)cc1 (stereo not given),inactive,inactive
Cc1ccc(C)c(OC2=NS(=O)(=O)c3ccccc32)c1,inactive,inactive
FC(F)(F)c1ccccc1-c1nc(NCc2ccc(Br)cc2)c2ccccc2n1,inactive,inactive
CC(C)COc1ccc(-c2ccc(=O)n(CC(=O)NCCc3ccccc3)n2)cc1,inactive,inactive

Compound,Potency [1],Potency [2]
COc1cccc(C2c3c(ncn(-c4ccccc4Br)c3=N)Oc3ccc4ccccc4c32)c1 (stereo not given),inactive,inactive
CC(C)(C)OC(=O)NCC(=O)NNC(=O)C(C(=O)OCc1ccccc1)c1ccccc1 (stereo not given),inactive,inactive
COC(=O)C1=CC[C@H](c2ccc(C)cc2)N(S(=O)(=O)c2ccc(C)cc2)[C@@H]1c1ccc(C(C)(C)C)cc1,inactive,inactive
Cc1nc(CNc2ncnc3ccc(-c4ccc(CO)o4)cc23)cs1,inactive,inactive
Cc1noc(C)c1-c1ccc(Nc2nc(-c3ccncc3)nc3ccccc23)cc1F,inactive,inactive
CCCCNC(=O)c1ccc2c(c1)ncn2-c1cccc(C)c1,inactive,inactive
COc1cc(F)c(F)c(Nc2ccc(I)cc2F)c1NS(=O)(=O)C1(CC(O)CO)CC1 (stereo not given),inactive,inactive
O=C(Cc1nnc(-c2cc3ccccc3[nH]2)s1)Nc1cc(C(F)(F)F)ccc1Cl,inactive,inactive
Cc1ccnc(NC(=S)N2CCN(c3cc(C(F)(F)F)cc(C(F)(F)F)c3)CC2)c1,inactive,inactive
Cc1ccc(OCCn2c(CCNC(=O)C3CC3)nc3ccccc32)cc1,inactive,inactive
COc1cccc(C2c3c(ncn(-c4ccccc4C)c3=N)Oc3ccc4ccccc4c32)c1 (stereo not given),inactive,inactive
COc1ccc(NS(=O)(=O)c2ccc(C)cc2)cc1C(=O)Nc1nc(-c2ccccc2)cs1,inactive,inactive
O=S(=O)(c1cccc(Cl)c1)N1CCN(S(=O)(=O)c2ccc3c(c2)OCCO3)CC1,inactive,inactive
CCN1CCC[C@@H]1CNC(=O)c1ccc2c(c1)NC(=O)/C(=C/c1ccccc1F)S2,inactive,inactive
Cc1ccc(S(=O)(=O)Nc2ccccc2C(=O)Nc2nc(-c3ccccc3)c(Br)s2)cc1,inactive,inactive
O=S(=O)(c1ccc2c(c1)OCCO2)N1CCN(S(=O)(=O)c2cccs2)CC1,inactive,inactive
Cc1cc2c(cc1C1(c3ccc(C(=O)O)cc3)CC1)C(C)(C)CCC2(C)C,inactive,inactive
O=C(NNC(=O)c1cc2ccccc2[nH]1)OCc1ccccc1,inactive,inactive
FC(F)(F)c1ccccc1-c1nc(NCC#Cc2cccnc2)c2ccccc2n1,inactive,inactive
Cc1ccc(C(=O)Nc2ccc(S(=O)(=O)Nc3nccs3)cc2)cc1C,inactive,inactive
Cc1ccc(S(=O)(=O)Nc2cncc(C(=O)Nc3nc(-c4ccccc4)cs3)c2)cc1,inactive,inactive
CCCCN(C)C(=O)Cn1nc(-c2ccc(F)cc2)ccc1=O,inactive,inactive

Compound,Potency [1],Potency [2]
COc1ccc(Cl)cc1S(=O)(=O)N1CCN(S(=O)(=O)c2ccc3c(c2)OCCO3)CC1,inactive,inactive
CC(=O)Nc1ccc(NC(=O)c2cnn3c(C)cc(C)nc23)cc1,inactive,inactive
Cc1cc2c(s1)c1cnn(Cc3ccc(C)c(F)c3F)c(=O)c1n2C,inactive,inactive
C[C@@H]1CC[C@]2(C(=O)O)CC[C@]3(C(=O)O)C(=CCC4[C@@]5(C)CC[C@H](O[C@@H]6O[C@@H](C)[C@H](O[C@@H]7O[C@H](CO)[C@@H](O)[C@H](O)[C@H]7O)[C@@H](O)[C@H]6O)C(C)(C)C5CC[C@]43C)C2[C@H]1C (stereo not given in full),inactive,inactive
CC(=O)Nc1ccccc1OC1=N[S+](=O)([O-])c2ccccc21,inactive,inactive
FC(F)(F)c1cccc(N2CCN(C(=S)Nc3ccccn3)CC2)c1,inactive,inactive
COc1ccnc(NC(=S)N2CCN(c3ccc4ccccc4n3)CC2)c1,inactive,inactive
N#Cc1cc(NC(=O)Nc2nnc(-c3ccncc3)s2)ccc1F,inactive,inactive
O=C1CCc2cc(S(=O)(=O)Nc3ccccc3F)ccc2N1,inactive,inactive
O=C(CNC(=O)C1CCCC1)OC(C(=O)Nc1cc(C(F)(F)F)ccc1Cl)c1ccccc1 (stereo not given),inactive,inactive
C=C1C(=O)O[C@@H]2C[C@]3(C)[C@@H](CCC(C)O)[C@@H]3C[C@H]12 (stereo not given in full),inactive,inactive
Cc1ccc(NC(=O)CN2C(=O)N/C(=C\c3cccn3-c3ccc(C(=O)NC#N)cc3)C2=O)cc1,inactive,inactive
O=C(Nc1ccc(F)c(C(F)(F)F)c1)Nc1nc(-c2ccncc2)cs1,inactive,inactive
Cc1cccc(Nc2nc(NCCO)nc(N3CCCC3)n2)c1,inactive,inactive
CCOC(=O)c1cc2c([nH]1)CCCC2=O,inactive,inactive
CC(=O)Nc1cc2c(s1)CNCC2,inactive,inactive
Fc1cccc(CNc2ncnc3ccc(-c4ccc5c(c4)OCO5)cc23)c1,inactive,inactive
Fc1ccccc1N1CCN(c2nc(-c3cccs3)nc3ccccc23)CC1,inactive,inactive
Cc1cccc(CNc2ccnc(-c3ccccc3C(F)(F)F)n2)c1,inactive,inactive
O=C(Nc1ccccc1)Nc1ccccc1,inactive,inactive
Cc1cc2c(s1)c1cnn(Cc3ccccc3F)c(=O)c1n2C,inactive,inactive
Cc1noc(C)c1-c1ccc2ncnc(NCc3ccccc3C(F)(F)F)c2c1,inactive,inactive

Compound,Potency [1],Potency [2]
CCOc1ccc(C(C)CNC(=O)c2cc3sccc3n2Cc2ccccc2)cc1OCC (stereo not given),inactive,inactive
COc1cc(O)c(C(CC(=O)N2CCCC(C)C2)c2ccc(C)cc2)c(OC)c1 (stereo not given),inactive,inactive
Cc1cc(C2N=C(Nc3nc4ccccc4o3)NC3=C2C(=O)CCC3)n[nH]1 (stereo not given),inactive,inactive
O=c1[nH]c(CCl)nc2sc3c(c12)CCC3,inactive,inactive
O=C1C2=C(CN1c1ccccc1)NC(Nc1nc3ccccc3o1)=NC2c1ccccc1Cl (stereo not given),inactive,inactive
Fc1cnc(-c2ccccc2C(F)F)nc1NCc1ccc(-c2cccnc2)cc1,inactive,inactive
CCCCNc1nc(C)nc2c1nc(C)n2CCC,inactive,inactive
Cc1ccc(OCCn2c(CCNC(=O)C(C)(C)C)nc3ccccc32)cc1,inactive,inactive
CC(=O)N1CCCc2cc(S(=O)(=O)Nc3ccc(C)c(C)c3)ccc21,inactive,inactive
Cc1ccc(OCCn2c(CCNC(=O)c3ccc(Cl)cc3)nc3ccccc32)cc1,inactive,inactive
COc1ccc(C2=Nn3c(nnc3-c3ccccc3O)SC2)cc1OC,inactive,inactive
O=C([C@H](Cc1ccc(O[S+](=O)([O-])c2cccc3cnccc23)cc1)N[S+](=O)([O-])c1cccnc1)N1CCN(c2ccccc2)CC1,inactive,inactive
O=C(NNc1nc2cc(F)ccc2n2cccc12)c1cnccn1,inactive,inactive
Cc1cnc(-c2ccccc2C(C)O)nc1NCc1ccc(-c2cccnc2)cc1 (stereo not given),inactive,inactive
CN(Cc1cccs1)c1ncnc2ccc(-c3ccc4c(c3)OCO4)cc12,inactive,inactive
Cc1cc(N[S+](=O)([O-])c2ccc(NC(=O)Cc3cccc(Cl)c3Cl)cc2)no1,inactive,inactive
O=C(Nc1nc(-c2ccccc2)cs1)c1ccncc1NS(=O)(=O)c1ccccc1,inactive,inactive
Cc1ccc(N(C)S(=O)(=O)c2ccc3c(c2)CCC(=O)N3)cc1C,inactive,inactive
CC(=O)c1ccc(N2CCN(S(=O)(=O)c3ccc4[nH]c(=O)oc4c3)CC2)cc1,inactive,inactive
